Results as given in the supplement of paper PMC10849652.
Targets with a hit are over-represented here; the source holds about 7,900 in all. About 0.6% of all pairs of compound and target were hits. Values without a mark were called inactive.

Key:
Test in all cases: log2 fold change, soluble protein after heating vs DMSO (PISA); higher = thermal stabilisation; K562 cells, 10 uM, 30 min; active = over 0.2 and 3.5 SD of the protein, either way, in both replicates (recomputed)
IRAK-1-4 Inhibitor I = compound: C1COCCN1CCN2C3=CC=CC=C3N=C2NC(=O)C4=CC(=CC=C4)[N+](=O)[O-] [IRAK-1-4 Inhibitor I]
Outline: (§1)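 K562 cells at 2×10^6 cells/mL were treated with 10 μM compound for 30 min. Aliquots were heated for 3 min across 48°C-58°C, pooled, and extracted in PBS with 0.5% NP-40 at 4°C; soluble protein was the supernatant after 21,000xg for 90 min. Soluble protein was quantified by TMTpro 16plex LC-MS/MS with channel sums equalised, and reported as log2 fold change in thermal stability against DMSO controls, with values from duplicates.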

ibrutinib = compound: C=CC(=O)N1CCC[C@@H](n2nc(-c3ccc(Oc4ccccc4)cc3)c3c(N)ncnc32)C1 [ibrutinib]
Outline: as §1

[1] = compound: CC(=O)c1cnc2ccc(-c3cc(Cl)c(O)c(Cl)c3)nc2c1N[C@H]1CC[C@H](CN(C)C)CC1
Outline: as §1

ralimetinib = compound: CC(C)(C)Cn1c(N)nc2ccc(-c3[nH]c(C(C)(C)C)nc3-c3ccc(F)cc3)nc21 [ralimetinib]
Outline: as §1

[2] = compound: CC(C)(O)CC(=O)NCCn1ccc2ncnc(Nc3ccc(Oc4cccc(C(F)(F)F)c4)c(Cl)c3)c21
Outline: as §1

[3] = compound: CC(C)C1=C2N=C(C=C(N2N=C1)NCC3=CC=CC=C3)NCCCCCCN
Outline: as §1

[4] = compound: CC(C)C[C@@H](C=O)NC(=O)[C@H](CC(C)C)NC(=O)[C@H](CC(C)C)NC(=O)OCc1ccccc1
Outline: as §1

pinometostat = compound: CC(C)N(C[C@H]1O[C@@H](n2cnc3c(N)ncnc32)[C@H](O)[C@@H]1O)[C@H]1C[C@@H](CCc2nc3cc(C(C)(C)C)ccc3[nH]2)C1 [pinometostat]
Outline: as §1

[5] = compound: CC1=C(C(CC(=O)N1)C2=CC=C(C=C2)C(F)(F)F)C(=O)NC3=C(C=C4C(=C3)C=NN4)F
Outline: as §1

[6] = compound: CC1=C(C2=C(C=C1)C(=O)C3=CC=CC=C3N2CCCN)C
Outline: as §1

Chain of UniProt O60890 (O60890 whole entry, looked up): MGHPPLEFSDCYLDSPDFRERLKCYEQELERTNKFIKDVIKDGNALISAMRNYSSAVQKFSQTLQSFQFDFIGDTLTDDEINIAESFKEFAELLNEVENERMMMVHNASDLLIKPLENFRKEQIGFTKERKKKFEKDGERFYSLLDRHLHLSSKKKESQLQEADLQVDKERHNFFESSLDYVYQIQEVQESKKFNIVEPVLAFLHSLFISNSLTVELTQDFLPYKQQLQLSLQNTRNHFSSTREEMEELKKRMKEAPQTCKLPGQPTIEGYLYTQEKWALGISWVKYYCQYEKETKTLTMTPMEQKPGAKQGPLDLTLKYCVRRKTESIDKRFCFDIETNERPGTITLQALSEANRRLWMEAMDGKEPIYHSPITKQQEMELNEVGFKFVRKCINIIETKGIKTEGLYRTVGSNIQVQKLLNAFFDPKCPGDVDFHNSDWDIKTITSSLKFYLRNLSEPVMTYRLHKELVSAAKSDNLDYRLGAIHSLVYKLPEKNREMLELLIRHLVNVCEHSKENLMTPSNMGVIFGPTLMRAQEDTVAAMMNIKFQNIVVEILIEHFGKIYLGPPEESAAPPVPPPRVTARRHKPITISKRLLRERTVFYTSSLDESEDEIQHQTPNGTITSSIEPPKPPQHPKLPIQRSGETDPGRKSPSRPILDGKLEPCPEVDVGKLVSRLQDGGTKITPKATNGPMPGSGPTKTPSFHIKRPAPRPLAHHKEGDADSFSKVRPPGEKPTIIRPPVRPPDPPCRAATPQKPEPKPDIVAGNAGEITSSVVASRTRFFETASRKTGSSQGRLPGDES
Chain of UniProt O15118 (O15118 whole entry, looked up): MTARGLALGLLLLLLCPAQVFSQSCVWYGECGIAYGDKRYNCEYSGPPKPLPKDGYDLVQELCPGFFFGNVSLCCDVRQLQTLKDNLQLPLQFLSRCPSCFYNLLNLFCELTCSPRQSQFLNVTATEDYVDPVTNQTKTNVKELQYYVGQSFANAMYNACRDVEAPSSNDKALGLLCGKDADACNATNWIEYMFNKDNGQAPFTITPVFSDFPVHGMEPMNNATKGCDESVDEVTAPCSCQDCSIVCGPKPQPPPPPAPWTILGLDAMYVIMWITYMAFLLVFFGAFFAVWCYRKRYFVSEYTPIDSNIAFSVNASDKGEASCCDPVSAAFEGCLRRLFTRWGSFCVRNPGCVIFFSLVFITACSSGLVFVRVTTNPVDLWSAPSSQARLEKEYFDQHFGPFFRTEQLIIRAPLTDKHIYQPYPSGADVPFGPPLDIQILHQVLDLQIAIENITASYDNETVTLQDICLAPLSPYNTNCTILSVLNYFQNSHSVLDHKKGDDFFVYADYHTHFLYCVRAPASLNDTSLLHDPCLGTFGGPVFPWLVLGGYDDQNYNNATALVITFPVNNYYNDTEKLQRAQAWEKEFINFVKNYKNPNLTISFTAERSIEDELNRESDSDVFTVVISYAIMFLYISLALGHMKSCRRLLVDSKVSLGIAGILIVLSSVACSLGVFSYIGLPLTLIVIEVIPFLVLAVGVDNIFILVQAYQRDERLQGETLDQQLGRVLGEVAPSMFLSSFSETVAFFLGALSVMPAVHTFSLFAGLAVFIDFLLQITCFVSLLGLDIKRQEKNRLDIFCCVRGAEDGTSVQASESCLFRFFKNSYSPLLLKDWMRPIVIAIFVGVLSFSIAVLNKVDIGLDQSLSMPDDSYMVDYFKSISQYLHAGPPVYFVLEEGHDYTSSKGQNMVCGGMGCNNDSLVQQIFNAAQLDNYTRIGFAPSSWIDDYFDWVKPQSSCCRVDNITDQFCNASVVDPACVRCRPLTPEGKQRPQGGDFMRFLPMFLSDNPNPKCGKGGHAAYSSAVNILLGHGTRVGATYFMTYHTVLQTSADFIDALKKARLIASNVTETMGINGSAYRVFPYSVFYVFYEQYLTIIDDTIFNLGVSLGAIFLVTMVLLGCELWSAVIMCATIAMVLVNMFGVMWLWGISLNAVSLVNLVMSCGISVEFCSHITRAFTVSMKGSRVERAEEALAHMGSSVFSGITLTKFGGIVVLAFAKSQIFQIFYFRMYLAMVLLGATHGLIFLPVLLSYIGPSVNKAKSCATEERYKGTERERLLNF
Chain of UniProt P46934 (P46934 whole entry, looked up): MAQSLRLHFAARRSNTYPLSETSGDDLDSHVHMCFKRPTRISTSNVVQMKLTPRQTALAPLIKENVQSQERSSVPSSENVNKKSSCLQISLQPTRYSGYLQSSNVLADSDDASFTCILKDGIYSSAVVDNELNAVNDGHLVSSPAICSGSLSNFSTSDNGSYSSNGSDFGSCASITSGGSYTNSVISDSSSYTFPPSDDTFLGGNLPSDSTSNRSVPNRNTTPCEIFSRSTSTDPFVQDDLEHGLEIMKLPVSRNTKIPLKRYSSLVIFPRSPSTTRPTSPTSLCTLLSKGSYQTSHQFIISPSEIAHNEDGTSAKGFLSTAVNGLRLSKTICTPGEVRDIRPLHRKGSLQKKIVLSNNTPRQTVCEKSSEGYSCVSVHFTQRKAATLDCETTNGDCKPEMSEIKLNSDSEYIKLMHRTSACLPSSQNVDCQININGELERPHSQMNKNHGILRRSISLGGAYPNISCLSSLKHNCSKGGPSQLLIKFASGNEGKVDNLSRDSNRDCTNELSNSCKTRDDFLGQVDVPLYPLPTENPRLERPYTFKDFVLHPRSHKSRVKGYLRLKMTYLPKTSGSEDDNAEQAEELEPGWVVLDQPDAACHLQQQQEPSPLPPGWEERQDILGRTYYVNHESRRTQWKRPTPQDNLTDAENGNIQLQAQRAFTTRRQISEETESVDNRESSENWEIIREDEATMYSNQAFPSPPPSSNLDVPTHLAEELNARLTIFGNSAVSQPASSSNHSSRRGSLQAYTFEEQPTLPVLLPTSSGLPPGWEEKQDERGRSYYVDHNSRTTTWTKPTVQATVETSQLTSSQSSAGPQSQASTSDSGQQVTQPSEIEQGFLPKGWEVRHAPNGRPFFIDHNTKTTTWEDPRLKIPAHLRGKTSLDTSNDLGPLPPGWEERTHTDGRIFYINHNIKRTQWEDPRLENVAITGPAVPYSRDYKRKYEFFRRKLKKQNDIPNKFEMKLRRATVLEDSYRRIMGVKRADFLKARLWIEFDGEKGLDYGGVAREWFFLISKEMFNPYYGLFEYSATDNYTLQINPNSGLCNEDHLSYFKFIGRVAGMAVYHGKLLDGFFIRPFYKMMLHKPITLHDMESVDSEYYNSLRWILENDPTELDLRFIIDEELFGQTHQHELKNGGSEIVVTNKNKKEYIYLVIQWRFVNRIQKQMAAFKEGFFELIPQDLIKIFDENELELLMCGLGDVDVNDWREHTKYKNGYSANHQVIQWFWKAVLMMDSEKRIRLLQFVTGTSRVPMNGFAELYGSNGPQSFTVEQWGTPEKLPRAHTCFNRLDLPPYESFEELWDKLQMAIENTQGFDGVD
Chain of UniProt P52701 (P52701 whole entry, looked up): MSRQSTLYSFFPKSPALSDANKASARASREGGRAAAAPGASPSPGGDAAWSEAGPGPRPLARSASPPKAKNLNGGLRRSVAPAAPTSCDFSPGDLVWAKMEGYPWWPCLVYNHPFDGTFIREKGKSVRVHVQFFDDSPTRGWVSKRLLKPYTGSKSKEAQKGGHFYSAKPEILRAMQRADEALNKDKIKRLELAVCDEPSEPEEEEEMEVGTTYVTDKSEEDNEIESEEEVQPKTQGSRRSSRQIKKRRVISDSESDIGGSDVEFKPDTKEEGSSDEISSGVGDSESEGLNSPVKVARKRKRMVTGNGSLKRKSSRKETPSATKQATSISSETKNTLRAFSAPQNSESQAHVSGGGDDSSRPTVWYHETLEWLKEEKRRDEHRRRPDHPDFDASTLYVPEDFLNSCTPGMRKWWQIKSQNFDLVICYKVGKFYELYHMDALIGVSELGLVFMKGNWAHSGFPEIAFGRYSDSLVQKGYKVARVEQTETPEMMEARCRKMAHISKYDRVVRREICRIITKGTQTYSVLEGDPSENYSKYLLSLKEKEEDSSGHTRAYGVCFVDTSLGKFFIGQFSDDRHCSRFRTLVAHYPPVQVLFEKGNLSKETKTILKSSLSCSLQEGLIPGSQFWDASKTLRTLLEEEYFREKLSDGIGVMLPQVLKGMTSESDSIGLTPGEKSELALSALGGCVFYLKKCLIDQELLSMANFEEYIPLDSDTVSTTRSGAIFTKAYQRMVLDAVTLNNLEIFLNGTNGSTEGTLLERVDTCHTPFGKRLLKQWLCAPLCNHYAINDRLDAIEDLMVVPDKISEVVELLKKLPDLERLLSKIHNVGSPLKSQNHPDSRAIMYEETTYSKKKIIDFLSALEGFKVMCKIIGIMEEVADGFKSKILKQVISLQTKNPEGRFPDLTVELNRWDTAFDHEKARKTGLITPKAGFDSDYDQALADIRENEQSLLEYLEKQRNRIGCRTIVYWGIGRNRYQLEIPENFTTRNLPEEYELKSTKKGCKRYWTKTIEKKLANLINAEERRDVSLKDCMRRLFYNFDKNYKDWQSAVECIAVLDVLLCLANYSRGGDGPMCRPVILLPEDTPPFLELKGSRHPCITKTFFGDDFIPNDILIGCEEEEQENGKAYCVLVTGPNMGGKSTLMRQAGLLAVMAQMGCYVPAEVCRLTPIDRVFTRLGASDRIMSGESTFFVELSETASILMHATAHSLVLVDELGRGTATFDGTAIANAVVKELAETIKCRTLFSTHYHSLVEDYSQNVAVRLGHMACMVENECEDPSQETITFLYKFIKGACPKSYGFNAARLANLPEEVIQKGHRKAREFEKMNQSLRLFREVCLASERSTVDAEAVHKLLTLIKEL
Chain of UniProt O60361 (O60361 whole entry, looked up): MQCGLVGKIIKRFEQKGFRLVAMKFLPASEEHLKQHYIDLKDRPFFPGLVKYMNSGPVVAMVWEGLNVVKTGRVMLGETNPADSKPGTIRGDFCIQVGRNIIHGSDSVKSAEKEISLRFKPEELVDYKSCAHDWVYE
Chain of UniProt P48645 (P48645 whole entry, looked up): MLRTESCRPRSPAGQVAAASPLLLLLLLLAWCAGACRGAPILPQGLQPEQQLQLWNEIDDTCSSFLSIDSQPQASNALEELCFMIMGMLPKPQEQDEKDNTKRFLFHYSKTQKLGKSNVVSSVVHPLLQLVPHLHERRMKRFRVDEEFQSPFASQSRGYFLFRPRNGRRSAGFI

Target	log2 fold change (IRAK-1-4 Inhibitor I)	log2 fold change (ibrutinib)	log2 fold change [1]	log2 fold change (ralimetinib)	log2 fold change [2]	log2 fold change [3]	log2 fold change [4]	log2 fold change (pinometostat)	log2 fold change [5]	log2 fold change [6]
NUMBL (UniProt Q9Y6R0)	0.144	-0.032	-0.349 (active)	-0.032	0.044	-0.026	0.162	0.111	-0.024	
NCAPG (UniProt Q9BPX3)	-0.092	-0.033	0.084	0.038	-0.126	-0.197	-0.005	-0.003	-0.011	0.016
MON1B (UniProt Q7L1V2)	0.047	0.037	-0.013	0.095	-0.006	-0.406 (active)	0	-0.039	-0.023	0
NCK1 (UniProt P16333)	-0.178	-0.154	-0.252	0.044	-0.038	-0.283	0.082	0.076	0.005	0.039
OXA1L (UniProt Q15070)	0.05	0.011	0.03	-0.037	0.006	-0.209	-0.004	0	0.016	-0.018
MT-ND1 (UniProt P03886)	0.104	-0.009	-0.072	0.071	-0.142	-0.142	-0.102	-0.092	-0.115	0.119
NOP56 (UniProt O00567)	-0.03	0.025	0.015	0.082	0.108	0.202	0.234	0.198	0.086	0.187
NRGN (UniProt Q92686)	0.151	0.079	0.034	0.007	0.053	0.058	-0.199	0.21	0.108	
NANS (UniProt Q9NR45)	0.091	-0.034	-0.01	0.015	-0.043	-0.006	-0.036	0	0.033	0.065
NCOR1 (UniProt O75376)	0.052	0.078	-0.46 (active)	0.01	0.011	0.055	0.022	0.05	-0.084	0.093
MRPS2 (UniProt Q9Y399)	-0.043	0.109	-0.011	-0.02	-0.035	-0.03	0.08	0.002	0.002	-0.079
OPHN1 (UniProt O60890)	-0.086	-0.145	-0.021	-0.033	-0.146	0.12	-0.042	-0.062	-0.034	0.069
NDUFA4 (UniProt O00483)	0	-0.019	-0.024	-0.098	-0.029	-0.018	-0.009	-0.013	0.032	0.126
MTOR (UniProt P42345)	-0.029	-0.03	0.183	0.011	-0.084	-0.288 (active)	-0.002	0.046	-0.044	0.014
NSUN2 (UniProt Q08J23)	-0.02	-0.029	-0.165	0.062	-0.008	-0.314 (active)	0.026	0.058	0.008	-0.075
NPC1 (UniProt O15118)	0.014	0.03	0.031	-0.041	0.028	-0.184	0.006	-0.055	0.078	-0.147
NME2P1 (UniProt O60361)	-0.019	-0.18	-0.033	0.032	-0.024	-0.072	-0.135	0.037	0.149	0.031
MSH6 (UniProt P52701)	-0.18	-0.088	-0.121	-0.024	-0.299	-0.544	0.039	-0.005	0.053	0.884 (active)
NAA11 (UniProt Q9BSU3)	0.035	0.049	-0.102	-0.024	-0.042	-0.075	0.072	-0.131	-0.007	0
MT-ND4 (UniProt P03905)	-0.005	-0.092	-0.236	-0.06	-0.094	-0.124	-0.054	-0.135	-0.065	0.056
MRPS16 (UniProt Q9Y3D3)	-0.082	0.02	-0.047	-0.008	-0.034	-0.19	0.015	0.021	0	-0.126
MKRN2 (UniProt Q9H000)	-0.063	0.026	-0.137	0.034	0.017	0.032	0.089	0.094	-0.017	-0.064
NECTIN2 isoform 2 (UniProt Q92692)	-0.018	0.047	0.03	0.081	0.1	0.059	0.008	-0.008	0	
MRPS15 (UniProt P82914)	-0.062	-0.022	-0.024	0.014	-0.12	-0.041	0.004	0.041	-0.01	-0.2
MRPL47 (UniProt Q9HD33)	-0.11	0.022	0.003	0.056	0.016	-0.001	0.071	0.181	0.047	-0.083
NFX1 (UniProt Q12986)	-0.028	0.083	-0.002	0.178	0.099	-0.051	0.227	0.182	0.011	-0.043
MRPS12 (UniProt O15235)	0.05	-0.031	-0.033	-0.017	-0.053	-0.123	0.092	0.111	0.014	-0.224
NEDD4 isoform 4 (UniProt P46934)	0.002	-0.038	0.02	-0.014	-0.027	-0.124	0.019	-0.03	-0.025	-0.065
MSL1 (UniProt Q68DK7)	0.007	0.01	-0.039	0.184	-0.086	0.071	-0.005	-0.1	-0.022	
NMU (UniProt P48645)	-0.052	0.027	0.034	0.063	0.011	0.123	0.313	-0.106	0.03	-0.174
